Columns and labels:
Assay in all cases: PBM binding z-score (relative to random genomic background probes); higher = stronger binding; sequences stand for … in GC…GCGATTGACAGCGTAGAATGAAGG
[1] = tested on: FXR:RXRa (NR concentration 270 nM, RXRa partner concentration 90 nM)
How it was run: (§1)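 Regression normalization was applied to scanned fluorescence from custom Agilent 4×180K protein-binding microarrays. Before scanning, arrays were incubated 1 h with ligand-free nuclear receptor dimers, and binding was detected with antibodies against each partner (one per run). Binding z-scores use the random background probes as reference.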

[2] = tested on: LXRa:RXRa (NR concentration 270 nM, RXRa partner concentration 90 nM)
How it was run: as §1

[3] = tested on: LXRa homodimer (NR concentration 270 nM)
How it was run: as §1

[4] = tested on: LXRb:RXRa (NR concentration 270 nM, RXRa partner concentration 90 nM)
How it was run: as §1

[5] = tested on: LXRb homodimer (NR concentration 270 nM)
How it was run: as §1

[6] = tested on: PPARa:RXRa (NR concentration 270 nM, RXRa partner concentration 90 nM)
How it was run: as §1

[7] = tested on: PPARg:RXRa (NR concentration 180 nM, RXRa partner concentration 90 nM)
How it was run: as §1

[8] = tested on: PPARg:RXRa 270nM:90nM, anti-RXR (NR concentration 270 nM, RXRa partner concentration 90 nM)
How it was run: as §1

[9] = tested on: PPARg:RXRa 30nM:10nM, anti-RXR (NR concentration 30 nM, RXRa partner concentration 10 nM)
How it was run: as §1

[10] = tested on: PPARg:RXRa 90nM:30nM, anti-RXR (NR concentration 90 nM, RXRa partner concentration 30 nM)
How it was run: as §1

[11] = tested on: PPARg:RXRa DBDmut IVT, anti-RXR (DBD mutation: RXRa K156A/R161A, NR concentration 270 nM, RXRa partner concentration 90 nM)
How it was run: as §1

[12] = tested on: PPARg:RXRa IVT, anti-PPARg (NR concentration 270 nM, RXRa partner concentration 90 nM)
How it was run: as §1

[13] = tested on: PPARg DBDmut:RXRa IVT, anti-PPARg (DBD mutation: PPARg1 K132A/R137A, NR concentration 270 nM, RXRa partner concentration 90 nM)
How it was run: as §1

[14] = tested on: PPARg DBDmut IVT, anti-PPARg (DBD mutation: PPARg1 K132A/R137A, NR concentration 270 nM)
How it was run: as §1

[15] = tested on: PPARg homodimer (NR concentration 180 nM)
How it was run: as §1

[16] = tested on: PXR:RXRa (NR concentration 270 nM, RXRa partner concentration 90 nM)
How it was run: as §1

[17] = tested on: PXR homodimer (NR concentration 270 nM)
How it was run: as §1

[18] = tested on: RARa:RXR (NR concentration 270 nM, RXRa partner concentration 90 nM)
How it was run: as §1

[19] = tested on: RARa homodimer (NR concentration 270 nM)
How it was run: as §1

[20] = tested on: RARb:RXRa (NR concentration 270 nM, RXRa partner concentration 90 nM)
How it was run: as §1

Sequence	PBM binding z-score [1]	PBM binding z-score [2]	PBM binding z-score [3]	PBM binding z-score [4]	PBM binding z-score [5]	PBM binding z-score [6]	PBM binding z-score [7]	PBM binding z-score [8]	PBM binding z-score [9]	PBM binding z-score [10]	PBM binding z-score [11]	PBM binding z-score [12]	PBM binding z-score [13]	PBM binding z-score [14]	PBM binding z-score [15]	PBM binding z-score [16]	PBM binding z-score [17]	PBM binding z-score [18]	PBM binding z-score [19]	PBM binding z-score [20]
GCGACTGGGGCATCAGCTGGTTACCATAACTTAA	-0.422	-0.589	-0.452	0.296	-0.935	0.397	0.563	0.562	-0.565	0.127	3.64	3.01	-1.02	-0.691	-0.402	-0.444	-1.17	-0.536	-1.25	0.475
CTACCAAGGTGAACAAGGTCGTTGCTTACTATTC	1.51	1.61	0.37	2.11	-0.314	2.55	0.964	1.34	-0.119	0.845	2.88	2.58	0.0347	-0.195	1.15	3.08	1.88	2.64	-0.135	2.23
ATCTCTAGGTAACCAACTTCAGTGAATGCCGAAC	0.38	0.07	0.43	0.199	1.07	0.378	0.531	0.519	0.321	0.666	4.05	2.98	1.39	1.39	0.412	-0.17	0.34	0.0512	0.816	0.248
CGTCCAAGGTCAATGCTAGGTTAGTGAAAGCATT	6.49	4.7	0.436	3.76	0.627	5.08	3.32	4.3	1.15	2.85	2.98	3.27	0.204	-0.204	2.37	3.78	0.753	3.88	0.52	5.04
CGTCCAAGGTCAAAGGTCAGTGATGAGATGACGG	8.34	6.88	3.97	6.55	2.01	7.15	10.7	8.75	8.43	9.31	4.14	5.89	0.972	0.974	3.97	6.83	1.94	8.65	1.61	6
AGAATGAGGTTATACGTAGATTAGGGAAGAAAGT	2.38	1.89	0.103	1.74	0.111	3.21	2.37	2.4	0.937	1.76	3.81	2.24	1.48	1	0.912	1.38	0.713	1.72	0.516	1.63
AGAATGAGGATAAGATCAGGGAAACAGAATACAT	0.459	-0.133	-0.218	-0.0492	-0.342	-0.0848	1.2	-0.174	0.433	0.00747	-0.0375	-0.0536	-0.123	0.538	0.327	-0.171	0.272	0.067	0.354	0.0475
AGAATGAGGATATACGTAGATCAGGGAAGAAAGT	-0.224	-0.666	-0.354	-0.479	-0.429	-0.509	0.977	-0.177	0.217	-0.000713	-0.138	-0.218	0.0706	0.805	0.0264	-0.403	-0.147	-0.363	0.32	-0.448
CCTCGGAGGACAGAAGGTCAGTGCTGTCCGCTTT	1.08	1.1	-0.0896	0.672	-0.597	1.49	-0.509	0.452	-0.825	-0.242	-0.0749	-0.108	-0.925	-2	1.55	1.18	-0.686	1.65	-0.0741	3.28
TCGAGTATGTTAGTCGGGGCATTCAGCCAACATA	-0.336	-0.354	-0.761	0.103	-0.713	-0.0801	-0.372	0.0519	0.966	0.691	0.962	0.119	-0.528	-0.979	-0.491	-0.224	-0.529	-0.247	-0.841	0.204
TCTTGTAGATCAATAGAGGTTAATAAAGTGCGCT	0.771	5.4	0.943	3.5	-0.00633	1.72	0.484	1.59	2.72	2.15	1.47	1.13	0.628	0.945	0.295	2.84	0.364	1.63	0.341	0.772
GCTTACGGGTCAAAGGATATAGCATGAATAGAAT	5.93	3.75	-0.261	3.44	0.261	5.37	5.87	5.9	3.29	5.26	4.24	4.01	1.25	1.03	1.09	3.09	-0.166	3.94	0.713	3.54
TCTATTAGTTGAAGGGCAACCTACGAGTCCGTTT	0.82	0.87	0.394	0.789	0.451	0.702	0.121	1.88	3.44	2.53	2.23	0.488	0.411	0.817	1.5	0.858	1.18	0.893	1.08	1.57
CTACCAAGGCGAACAAGGTCGTTGATTACTATTC	0.285	0.164	0.0479	0.521	-0.798	0.658	0.0767	0.292	-0.118	-0.247	0.161	-0.119	-0.0454	0.0113	0.33	1.25	0.453	1.16	0.111	0.395
